Measurements reported in PubChem BioAssay (NCATS).
Inconclusive results are not listed. The source made the active and inactive calls. Unless noted, calls come from the whole dose curve; as a rule, active = well fitted curve in either direction with a large enough effect (not every such curve was filed as active); inconclusive = small, poorly fitted or top-dose-only effect, or another doubt; inactive = flat fitted curve, though single readings scatter.

Biological target: Cytochrome P450 1A2 (Homo sapiens) (UniProt P05177)
Assay: p450-cyp1a2 (AID 410; calls by dose curve; note: potency is the fitted concentration of half-maximal effect;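 for Activity change, negative = inhibition: -100% = full effect of reference inhibitor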)
Settings: recombinant CYP1A2, luciferin-ME demethylation, luminescence; series mostly up to 57 µM
In short: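 O-Demethylation of luciferin 6' methyl ether by human CYP1A2 is monitored as luciferase luminescence. Substrate sits at Km (100uM); enzyme is 20nM. Values are scaled to 57 uM furafylline as maximal inhibition.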

Chain of Cytochrome P450 1A2 (Homo sapiens) (P05177 whole entry, looked up): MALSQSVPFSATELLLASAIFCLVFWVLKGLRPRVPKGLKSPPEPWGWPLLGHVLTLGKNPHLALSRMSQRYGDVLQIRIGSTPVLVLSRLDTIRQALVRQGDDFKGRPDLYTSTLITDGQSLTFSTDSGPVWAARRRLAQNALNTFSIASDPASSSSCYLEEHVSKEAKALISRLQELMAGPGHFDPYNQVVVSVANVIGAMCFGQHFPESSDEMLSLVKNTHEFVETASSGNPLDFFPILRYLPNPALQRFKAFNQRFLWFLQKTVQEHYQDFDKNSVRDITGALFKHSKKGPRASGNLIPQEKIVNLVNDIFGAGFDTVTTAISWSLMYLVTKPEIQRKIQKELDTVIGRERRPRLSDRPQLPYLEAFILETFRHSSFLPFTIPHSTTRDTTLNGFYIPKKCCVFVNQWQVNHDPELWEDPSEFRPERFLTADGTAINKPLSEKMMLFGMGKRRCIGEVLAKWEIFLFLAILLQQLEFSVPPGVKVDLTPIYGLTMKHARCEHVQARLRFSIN

Potency, active:
O=C(c1cccc(F)c1)N1CCC2(CCCN(C(c3ccccc3)c3ccccc3)C2)CC1 6.31 µM
Cn1cccc1C(=O)N1CCC2(CCCN(C(c3ccccc3)c3ccccc3)C2)CC1 12.6 µM
COC(=O)N1CCC2(CC1)CN(c1ccc(-c3ccccc3)cc1)C2 1.26 µM
c1ccc(Nc2ncnc3ccc(-c4cccnc4)cc23)cc1 0.0794 µM
CN(C)Cc1ccccc1-c1ccc2ncnc(N3CCOCC3)c2c1 15.8 µM

Potency, inactive:
COc1ccccc1CN1CCC2(CC1)CCN(S(C)(=O)=O)CC2
COCC(=O)N1CCC2(CC1)CCN(c1ncccn1)CC2

Test system: not listed separately
Assay: NFAT Signaling Pathway (AID 444);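 note: carbachol stimulus at about its EC50 of 1 µM final; % is set by controls: 0 for no effect and ±100 for the full control effect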
Settings: Jurkat NFAT-bla M1, carbachol, beta-lactamase ratio, 5 h; at 7.69 µM (top of the series) unless noted
In short: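 Jurkat cells carrying an NFAT-driven β-lactamase reporter and co-transfected muscarinic M1 receptor were treated with compound plus carbachol (1 uM final, an EC50 level) for 5 h at 37 °C. CCF4 loading followed for 1 h at RT; 460/530 nm ratio gave %activity.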

Activity change, negative = inhibition, inactive:
COc1ccccc1CNc1ncncc1-c1ccccc1C -19.5%
CS(=O)(=O)N1CCC2(CC1)CN(c1ccccc1)C2 24.3%
CCNc1ncc2ncc(=O)n(C[C@H]3CCCO3)c2n1 -20%
CN(C)C(=O)c1ccc(-c2nc(NCc3ccccc3)c3ccccc3n2)cc1 16%
CN(C)C(=O)c1ccc(-c2nc(NCc3cccs3)c3ccccc3n2)cc1 28.9%
CC(C)NC(=O)N1CC[C@@]2(CCCN(S(=O)(=O)c3ccccc3)C2)C1 18.4%
COc1ccccc1CN1CCC2(CC1)CCN(S(C)(=O)=O)CC2 -27.6%
COC(=O)N1CCC2(CC1)CN(c1ccc(-c3ccccc3)cc1)C2 15.9%
COCC(=O)N1CCC2(CC1)CCN(c1ncccn1)CC2 16.6%
CN(C)Cc1ccccc1-c1ccc2ncnc(N3CCOCC3)c2c1 2.99%

Test system: not listed separately
Assay: Stat Signaling Pathway (AID 446);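 note: ME-180 cervical cancer cells given 40 pM IL-6 alongside compound; SIE-controlled beta-lactamase reporter measured as 460/530 nm FRET emission ratio; % is set by controls: 0 for no effect and ±100 for the full control effect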
Settings: ME-180 (cervical carcinoma) SIE beta-lactamase reporter, IL-6 stimulated, 5 h; at 7.69 µM (top of the series) unless noted
In short: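 Emission at 460 and 530 nm (excitation 405 nm) reports SIE-controlled beta-lactamase in ME-180 cells. Cells received compound with 40 pM IL-6 for 5 hrs at 37 C; data scaled between 300 pM IL-6 and 125 nM JAK-inhibitor controls.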

activity, negative = inhibition, inactive:
COc1ccc(C(=O)N2CCC3(CC2)CCN(c2ccncc2)CC3)cc1 5.85%
CC(C)CN1CC2(CCN(C(=O)c3csnn3)CC2)C1 4.77%
Cc1cnc(CNc2ncncc2-c2ccccc2CN(C)C)cn1 17.1%
COc1ccccc1CNc1ncncc1-c1ccccc1C 12.8%
CS(=O)(=O)N1CCC2(CC1)CN(c1ccccc1)C2 -8.44%
O=C(c1cnccn1)N1CCC2(CC1)CCN(c1ccncc1)CC2 2.83%
O=C(c1cnccn1)N1CCC2(CCCN(Cc3ccccc3)C2)CC1 -11.8%
COc1ccccc1CN1CCC2(CC1)CCN(C(=O)c1ccco1)CC2 -4.26%
CN(C)C(=O)c1ccc(-c2nc(NCc3ccccc3)c3ccccc3n2)cc1 -21.7%
O=C(c1cccc(F)c1)N1CCC2(CCCN(c3ccccn3)C2)CC1 -2.13%
CC(C)CN1CCCC2(CCN(C(=O)c3cnccn3)CC2)C1 7.99%
CC(C)CN1CC2(CCN(S(=O)(=O)c3ccccc3)CC2)C1 -2.48%
CN(C)C(=O)c1ccc(-c2nc(NCc3cccs3)c3ccccc3n2)cc1 -25%
N#Cc1ccc(CN2CC3(CCN(C(=O)c4cnccn4)CC3)C2)cc1 11.6%
CC(C)NC(=O)N1CC[C@@]2(CCCN(S(=O)(=O)c3ccccc3)C2)C1 1.4%
O=C(c1cccc(F)c1)N1CCC2(CC1)CN(c1ccccn1)C2 -12.3%
COc1ccc(C(=O)N2CCC3(CCN(Cc4ccc(C#N)cc4)CC3)CC2)cc1 0.785%
O=C(c1cccc(F)c1)N1CCC2(CCCN(C(c3ccccc3)c3ccccc3)C2)CC1 17.2%
COc1ccccc1CN1CCC2(CC1)CCN(S(C)(=O)=O)CC2 -4.05%
Cn1cccc1C(=O)N1CCC[C@@]2(CCN(C(=O)Nc3cccc(F)c3)C2)C1 5.29%
CC(C)CN1CC[C@@]2(CCCN(C(=O)c3ccco3)C2)C1 -2.85%
COc1ccccc1CN1CCCC2(CCN(S(=O)(=O)c3ccccc3)CC2)C1 1.94%
Cn1cccc1C(=O)N1CCC2(CCCN(C(c3ccccc3)c3ccccc3)C2)CC1 6.33%
COC(=O)N1CCC2(CC1)CN(c1ccc(-c3ccccc3)cc1)C2 -8.46%
COCC(=O)N1CCC2(CCCN(Cc3ccc(C#N)cc3)C2)CC1 1.68%
COCC(=O)N1CCC2(CC1)CCN(c1ncccn1)CC2 -0.157%
O=C(c1ccncc1)N1CCC2(CCCN(Cc3nccs3)C2)CC1 7.31%
c1ccc(Nc2ncnc3ccc(-c4cccnc4)cc23)cc1 19.3%
O=C(c1csnn1)N1CCC2(CCN(Cc3cc(C(F)(F)F)cc(C(F)(F)F)c3)CC2)CC1 4.05%
CN(C)Cc1ccccc1-c1ccc2ncnc(N3CCOCC3)c2c1 12.4%
O=S(=O)(c1ccccc1)N1CCC2(CC1)CN(c1ccncc1)C2 0.614%
COC(=O)N1CCC2(CCCN(c3ccccn3)C2)CC1 -6.11%
CC(=O)N1CCC2(CCCN(Cc3ccc(C#N)cc3)C2)CC1 6.73%
